Consider 40 molecules from PubChem BioAssay (NCI).

The structures appear in SMILES notation. Compounds without any hit were thinned out: in the full panel of roughly 83,000, 20% have a hit.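 Activity criterion: percent growth below 10, measured after cells in 96-well plates were exposed to a single compound concentration for 48 hours.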 Active and inactive are the calls of the source.

This experiment relates to HL-60(TB) leukemia. The experiment can be described thus: NCI-60 one-dose screen, 48 h (100 = growth as untreated, 0 = no growth, -100 = all killed). The settings on record: 10 µM unless noted.
As to `Cc1ccc(/C=C2\COc3ccc(O)cc3C2=O)cc1`, the growth was -31.7% (active).

Regarding `CCCCOc1ccc(/C=C2/SC(N3CCOCC3)=NC2=O)cc1OCC`, the growth is 101% (inactive).

As to `CCCCC(O)Cn1ncc(C(=O)OCC)c1NC(=O)NCc1ccccc1C(F)(F)F` (stereo not given), the growth is 76.3% (inactive).

Turning to `O=c1nc(Nc2nc3ccccc3s2)[nH]c(=O)c2ccccc12`, the growth is 94.4% (inactive).

Regarding `O=C(O)c1ccc(Cl)cc1Nc1ccc(F)cc1`, the growth was 90.2% (inactive).

For the molecule `O=C(CSc1nnc(-c2ccccc2)o1)Nc1ccc(C(=O)/C=C/c2ccccc2)cc1`, the growth is 71% (inactive).

For `C=C(C)[C@@H]1CC[C@]2(C(=O)O)CC[C@]3(C)[C@H](CC[C@@H]4[C@@]5(C)C/C(=C/c6ccco6)C(=O)C(C)(C)[C@@H]5CC[C@]43C)[C@@H]12`, the growth is -17.2% [100 µM] (active).

On to `CN(C)C(=O)Nc1nc2cc(Cl)c(Cl)cc2[nH]1`, for which the growth is -29.9% (active).

As to `CCCCN1CCCC[C@@H]1C(=O)N[C@H](C(=O)N(C)[C@H](CCc1nc(C(=O)N[C@@H](Cc2ccccc2)C[C@H](C)C(=O)OC)cs1)C(C)C)C(C)C`, the growth is 5.08% (active).

For `O=C(Nc1ccc(-n2cc(-c3ccncc3)c(-c3ccc(Cl)c(O)c3)n2)cc1)N1CCOCC1`, the growth is 108% (inactive).

On to `CCOCCNc1ccc(S(=O)(=O)c2ccc(N)cc2)cc1N`, for which the growth was 107% (inactive).

Turning to `Fc1ccc2c(c1)c(-c1nc(-c3c[nH]c4ncccc34)cs1)cn2CCCN1CCOCC1`, the growth was 21.9% (inactive).

On to `Cc1c(CC(=O)Nc2ccccc2)nnn1-c1ccccc1`, for which the growth is 99.3% (inactive).

Consider `Cn1cc2c(c1)-c1nc(Nc3ccccc3)ncc1CC2`, for which the growth is 97.3% (inactive).

For `O=C(COc1cccc(/C=C2\CSc3ccccc3C2=O)c1)Nc1nccs1`, the growth is -76.3% (active).

With `CCN=C1C=CC(=C(c2ccc(N(C)C)cc2)c2ccc(N(C)C)cc2)c2ccccc21`, the growth was -9.26% (active).

As to `CC(=O)Nc1ccc(-n2cnc3cc(-c4ccc(OCCN5CCCCC5)cc4)ccc32)cc1`, the growth was 98.3% (inactive).

Turning to `CCOC(=O)C1OC1(c1ccccc1)c1ccccc1` (stereo not given), the growth is 89.4% (inactive).

As to `C/C(=N\Nc1cc(C)c2cc(C)ccc2n1)c1ccccn1`, the growth is -54.9% (active).

As for `O=[N+]([O-])c1ccc(NC(=S)N/N=C/c2cc3ccccc3n3nnnc23)cc1`, the growth was 27.4% (inactive).

Take `COc1cc(-c2nc3cc(Cl)c(Cl)cc3[nH]2)ccc1OCC(=O)N=Nc1c(O)[nH]c2ccc(Cl)cc12`: the growth is -32.7% (active).

Regarding `CC(C)c1ccc(C(=O)OC(=O)c2ccc(C(C)C)cc2)cc1`, the growth was 51.3% (inactive).

Regarding `CC(=O)N[C@H](C(=O)N[C@@H](CCCNC(=N)N)C(=O)N[C@@H](CCCCN)C(=O)N[C@@H](CCCNC(=N)N)C(=O)NC(C(=O)N[C@@H](CC(C)C)C(=O)N[C@@H](CCCNC(=N)N)C(=O)N[C@@]1(C)CCC/C=C\CCC[C@@](C)(C(=O)N[C@@H](CCCNC(=N)N)C(=O)N[C@@H](CCC(=O)O)C(=O)N[C@@H](CC(C)C)C(=O)N[C@H](C(=O)N[C@@H](CCC(=O)O)C(N)=O)C(C)C)NC(=O)[C@H](CCC(N)=O)NC(=O)[C@H](CC(C)C)NC(=O)[C@H](CC(C)C)NC1=O)[C@@H](C)O)C(C)C` (stereo not given in full), the growth is -41% (active).

With `Nc1nc(-c2ccnc(Cl)c2)nn1-c1nc2ccccc2s1`, the growth was 107% (inactive).

As to `O=C(Nc1cccc2cccnc12)c1cc(C(=O)c2ccc(Cl)cc2)n2ccc(-c3ccncc3)cc12`, the growth is 125% (inactive).

As for `CCN(CC)CCN1C(=O)c2cccc3c(/C=C/CN4C(=O)c5cccc6cccc(c56)C4=O)ccc(c23)C1=O`, the growth was 83.4% (inactive).

As to `CC(C)(C)OC(=O)c1ccc(NCc2cc(O)ccc2O)cc1`, the growth is -39.3% (active).

On to `C[C@@H]1C[C@@H]([C@@H](CC2CC(=O)NC(=O)C2)OC(=O)CC(=O)c2ccccc2)C(=O)[C@@H](C)C1`, for which the growth is 13% (inactive).

For the molecule `O=[N+]([O-])c1ccc2c(c1)Cc1ccccc1-2`, the growth was 87% (inactive).

For `O=C1/C(=C/c2ccc([N+](=O)[O-])cc2)CN(C(=O)CCN2CCC(=NO)CC2)C/C1=C\c1ccc([N+](=O)[O-])cc1`, the growth was 2.62% (active).

As for `C[n+]1c2ccccc2c(Nc2ccc(N3CCCCC3)cc2)c2[nH]c3ccccc3c21`, the growth was -55.6% (active).

As to `CCC(=O)NC(O)C(Cl)(Cl)C(C)Cl` (stereo not given), the growth is 119% (inactive).

In the case of `CCCCNC(=O)NS(=O)(=O)c1ccc(N2N=C(c3cc(C)ccc3C)CC2c2cc(OC)c(OC)c(OC)c2)cc1` (stereo not given), the growth was -16.1% (active).

With `O=C1CCC(=O)N1Cc1ccccc1`, the growth is 102% (inactive).

For `CN1CCN(CCCOc2ccc3ncnc(Nc4ccc(OCc5cccc(F)c5)c(Cl)c4)c3c2)CC1`, the growth was -42.3% (active).

As for `COc1cc2c(c(OC)c1OC)C(=O)CC(c1cccc(C(=O)Nc3ccc(C#N)cc3)c1)O2` (stereo not given), the growth is 47% (inactive).

As for `CC(=O)c1ccc(NS(=O)(=O)c2ccc([N+](=O)[O-])cc2)cc1`, the growth is 90.3% (inactive).

Regarding `COc1c2ccccc2c(OC)c2[nH]c(=O)ccc12`, the growth is 71.5% (inactive).

`Cc1csc(Nc2nc(-c3ccc(Cl)cc3)nc(C(Cl)(Cl)Cl)n2)n1`: the growth is 69.3% (inactive).

Regarding `O=S(=O)(NCCNc1cc(-c2cn(-c3ccccc3)nc2-c2cccc(O)c2)ccn1)c1ccccc1`, the growth is 33.9% (inactive).
